Test results: PubChem BioAssay (Tox21)
Results filed as inconclusive are left out. The source made the active and inactive calls. Unless noted, calls follow the shape of the full dose curve.

Legend:
[1] = biological target: Estrogen receptor (Homo sapiens) (UniProt P03372); assay: qHTS assay to identify small molecule agonists of the estrogen receptor alpha (ER-alpha) signaling pathway in the presence of an antagonist (AID 1259383); also: top concentration of the series differs between compounds; nearly all actives have a fitted effect of over 15% in size
Method in brief: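 VM7Luc4E2 cells express endogenous full-length ER-alpha with an ERE-luciferase reporter and were hormone-deprived for 5 days. Compounds at 15 concentrations were added with 10.0nM ICI-182,780 for 22hr at 37C. Luminescence was read with ONE-Glo.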

[2] = qHTS assay to identify small molecule agonists or antagonists of the thyroid stimulating hormone receptor (TSHR) signaling pathway - wild type cell line counter screen (AID 1259384)
Method in brief: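 Wild-type HEK293 cells were plated 18 h at 37 C/5% CO2, pin-dosed with compound plus Ro20-1724 medium, held 30 min at room temperature, then given cAMP-d2 and anti-cAMP-cryptate; fluorescence was read after 1 h. Fifteen concentrations, triplicate.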

[3] = biological target: Thyrotropin receptor (Homo sapiens) (UniProt P16473); assay: qHTS assay to identify small molecule antagonists of the thyroid stimulating hormone receptor (TSHR) signaling pathway (AID 1259385); also: nearly all actives have a fitted effect of over 20% in size
Method in brief: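 TSHR-HEK293 cells were plated and held 18 h at 37C/5% CO2, then given compound plus Ro20-1724 and stimulated with TSH at 1.5 ng/mL final. After 30 min at room temperature, cAMP was detected with cAMP-d2/anti-cAMP-cryptate (1 h) by fluorescence.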

[4] = qHTS assay to identify small molecule agonists of the estrogen receptor alpha (ER-alpha) signaling pathway in the presence of an antagonist - cell viability counter screen (AID 1259386; active = well fitted curve in the direction sought with a large enough effect in the repeat runs; an effect the other way counts as inactive or inconclusive;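 also: series mostly up to about 92 µM; cells exposed to compounds for 22 h at 37 °C before the viability read; nearly all actives have a fitted effect of over 30% in size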)
Method in brief: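 Cell viability in VM7Luc4E2 cells (endogenous full-length ER-alpha) measured by CellTiter-Fluor fluorescence in the same wells as the luciferase screen. Cells pre-cultured 5 days in charcoal-stripped serum, then treated 22 h with compounds at 15 concentrations plus 10.0nM ICI-182,780.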

[5] = biological target: Progesterone receptor (Homo sapiens) (UniProt P06401); assay: qHTS assay to identify small molecule agonists of the progesterone receptor (PR) signaling pathway (AID 1346784); also: nearly all actives have a fitted effect of over 30% in size
Method in brief: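 Compounds were tested for PR agonism in HEK 293T cells bearing a beta-lactamase gene under UAS control. Treatment lasted 16 hr at 37C; signal came from fluorescence of a FRET substrate.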

[6] = biological target: Progesterone receptor (Homo sapiens) (UniProt P06401); assay: qHTS assay to identify small molecule antagonists of the progesterone receptor (PR) signaling pathway (AID 1346795; active = well fitted inhibition curve with a large enough effect in the signal ratio in the repeat runs, not every such curve was filed as active; the % refers to the signal ratio)
Method in brief: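 In HEK293T cells bearing the PR-UAS-bla reporter, compound effects on promegestone-driven (1 nM) beta-lactamase expression are assessed after 16 hr using a fluorescent FRET substrate incubated 2 hr at room temperature.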

[7] = qHTS assay to identify small molecule antagonists of the progesterone receptor (PR) signaling pathway - cell viability counter screen (AID 1346798; active = well fitted curve in the direction sought with a large enough effect in the repeat runs; an effect the other way counts as inactive or inconclusive; also: series mostly up to about 92 µM; nearly all actives have a fitted effect of over 50% in size)
Method in brief: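 Following a 4 hr attachment, PR-UAS-bla HEK293T cells in charcoal-stripped FBS medium were exposed to compounds with R5020 for 16 hr; CellTiter-Glo was added and luminescence read after 30 min at room temperature.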

[8] = qHTS assay to identify small molecule agonists of the progesterone receptor (PR) signaling pathway - cell viability counter screen (AID 1346799); also: nearly all actives have a fitted effect of over 45% in size
Method in brief: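 Here, 3,000 PR-UAS-bla HEK293T cells per well were treated with compounds for 16 hr after a 6 hr preincubation at 37C and 5% CO2; cell viability is the CellTiter-Glo luminescence signal.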

[9] = qHTS assay to identify small molecule antagonists of the TGF-beta/Smad signaling pathway - cell viability counter screen (AID 1346824; active = well fitted curve in the direction sought with a large enough effect in the repeat runs; an effect the other way counts as inactive or inconclusive; also: nearly all actives have a fitted effect of over 50% in size)
Method in brief: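 SBE-bla HEK 293T cells were plated overnight at 37 C, then given compounds in DMSO plus TGF-beta1 (added as 0.25 ng/mL solution) for 5 hr. After the bla read, CellTiter-Glo was added to the same wells and luminescence read after 30 min at room temperature.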

[10] = qHTS assay to identify small molecule agonists of the TGF-beta/Smad signaling pathway - cell viability counter screen (AID 1346829; active = well fitted curve in the direction sought with a large enough effect in the repeat runs; an effect the other way counts as inactive or inconclusive; also: top concentration of the series differs between compounds; nearly all actives have a fitted effect of over 45% in size)
Method in brief: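 Here the cytotoxicity of library compounds is measured in SBE-bla HEK 293T cells treated for 5 hr, using CellTiter-Glo added to wells already read for the beta-lactamase reporter.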

Measured: Potency

Chain of Progesterone receptor (Homo sapiens) (P06401 whole entry, looked up): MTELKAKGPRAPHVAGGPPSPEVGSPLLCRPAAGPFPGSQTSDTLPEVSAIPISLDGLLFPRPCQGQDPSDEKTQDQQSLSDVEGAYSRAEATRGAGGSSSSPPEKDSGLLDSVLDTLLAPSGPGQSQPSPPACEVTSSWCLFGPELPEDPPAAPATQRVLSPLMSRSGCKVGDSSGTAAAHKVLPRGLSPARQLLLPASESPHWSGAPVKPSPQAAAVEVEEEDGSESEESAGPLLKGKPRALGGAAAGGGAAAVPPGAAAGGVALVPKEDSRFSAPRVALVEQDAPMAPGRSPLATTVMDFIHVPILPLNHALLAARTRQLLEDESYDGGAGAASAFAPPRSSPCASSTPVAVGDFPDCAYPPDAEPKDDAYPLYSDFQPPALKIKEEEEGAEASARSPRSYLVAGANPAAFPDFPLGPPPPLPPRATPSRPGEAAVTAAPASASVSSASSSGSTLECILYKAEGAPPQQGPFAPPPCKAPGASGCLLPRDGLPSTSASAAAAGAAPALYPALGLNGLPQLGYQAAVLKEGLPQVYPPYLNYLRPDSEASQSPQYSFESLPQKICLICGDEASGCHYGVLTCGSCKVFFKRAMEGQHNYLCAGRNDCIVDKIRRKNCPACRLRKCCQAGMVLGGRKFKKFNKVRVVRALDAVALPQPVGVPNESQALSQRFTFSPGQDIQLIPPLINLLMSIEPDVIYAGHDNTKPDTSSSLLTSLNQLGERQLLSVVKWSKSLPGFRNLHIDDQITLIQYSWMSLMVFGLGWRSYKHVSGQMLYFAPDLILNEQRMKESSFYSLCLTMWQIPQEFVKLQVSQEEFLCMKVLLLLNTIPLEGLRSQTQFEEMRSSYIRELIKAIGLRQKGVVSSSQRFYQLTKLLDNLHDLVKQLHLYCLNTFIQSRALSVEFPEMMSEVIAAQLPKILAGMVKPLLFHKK
Chain of Thyrotropin receptor (Homo sapiens) (P16473 whole entry, looked up): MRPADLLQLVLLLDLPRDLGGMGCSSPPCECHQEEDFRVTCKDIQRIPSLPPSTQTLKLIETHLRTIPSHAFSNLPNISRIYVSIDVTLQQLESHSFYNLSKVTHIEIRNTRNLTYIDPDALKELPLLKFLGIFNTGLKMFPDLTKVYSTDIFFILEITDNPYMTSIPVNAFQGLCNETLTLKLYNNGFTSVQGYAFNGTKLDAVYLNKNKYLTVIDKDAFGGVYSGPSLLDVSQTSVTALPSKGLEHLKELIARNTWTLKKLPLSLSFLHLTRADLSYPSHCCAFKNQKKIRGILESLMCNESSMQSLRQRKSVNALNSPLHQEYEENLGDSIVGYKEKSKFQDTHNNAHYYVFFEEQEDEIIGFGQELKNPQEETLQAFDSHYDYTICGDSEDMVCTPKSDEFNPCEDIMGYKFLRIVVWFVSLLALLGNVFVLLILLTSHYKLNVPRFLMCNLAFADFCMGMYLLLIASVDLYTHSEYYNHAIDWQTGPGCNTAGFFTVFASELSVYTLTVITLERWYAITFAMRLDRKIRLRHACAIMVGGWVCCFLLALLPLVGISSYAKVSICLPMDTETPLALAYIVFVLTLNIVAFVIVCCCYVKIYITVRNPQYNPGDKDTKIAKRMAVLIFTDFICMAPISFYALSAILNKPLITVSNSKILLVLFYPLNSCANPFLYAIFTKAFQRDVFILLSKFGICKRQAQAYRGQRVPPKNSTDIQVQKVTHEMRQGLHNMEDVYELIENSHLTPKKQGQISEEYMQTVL
Chain of Estrogen receptor (Homo sapiens) (P03372 whole entry, looked up): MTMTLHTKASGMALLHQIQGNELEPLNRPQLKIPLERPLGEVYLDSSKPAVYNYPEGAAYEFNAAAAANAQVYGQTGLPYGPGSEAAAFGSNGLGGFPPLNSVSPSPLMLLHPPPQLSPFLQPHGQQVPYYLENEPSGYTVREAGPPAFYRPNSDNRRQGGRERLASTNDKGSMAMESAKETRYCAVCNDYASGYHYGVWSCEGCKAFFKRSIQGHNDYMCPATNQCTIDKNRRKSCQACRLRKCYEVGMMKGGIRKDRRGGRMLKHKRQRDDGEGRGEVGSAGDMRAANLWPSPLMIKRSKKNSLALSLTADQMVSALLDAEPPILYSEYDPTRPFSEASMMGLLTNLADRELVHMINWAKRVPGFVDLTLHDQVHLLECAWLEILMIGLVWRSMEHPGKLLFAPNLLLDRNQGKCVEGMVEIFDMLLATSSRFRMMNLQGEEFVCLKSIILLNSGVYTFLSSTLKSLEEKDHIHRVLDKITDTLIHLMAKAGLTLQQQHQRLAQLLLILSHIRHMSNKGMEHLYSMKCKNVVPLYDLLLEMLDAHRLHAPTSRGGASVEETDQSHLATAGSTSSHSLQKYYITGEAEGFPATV

O=C(O)/C=C(\CC(=O)O)C(=O)O
inactive: all assays above

O=C1c2ccccc2C(=O)N1CO
inactive: all assays above

COCCCOc1cc(C[C@@H](C[C@H](N)[C@@H](O)C[C@H](C(=O)NCC(C)(C)C(N)=O)C(C)C)C(C)C)ccc1OC
inactive: all assays above

O=C(O)Cc1ccccc1Oc1ccc(Cl)cc1Cl
inactive: all assays above

Cc1cc(C)c(N)c(Cl)c1
not listed: [10]
inactive: all other assays above

Clc1cc(Cl)c(Cl)c(Cl)c1Cl
not listed: [10]
inactive: all other assays above

CC1(C)S[C@@H]2[C@H](NC(=O)Cc3ccccc3)C(=O)N2[C@H]1C(=O)O (tested in a mixture with another compound)
not listed: [10]
inactive: all other assays above

CC/C=C\CCCCCCCCCCOC(C)=O
not listed: [10]
inactive: all other assays above

CN(C)c1ccncc1
not listed: [10]
inactive: all other assays above

Cc1ccc(N)nc1
inactive: all assays above

Cc1ccc(S(=O)(=O)NC(=O)NN2CC3CCCC3C2)cc1 (stereo unspecified)
not listed: [10]
inactive: all other assays above

CCN1CCN(C(=O)N[C@@H](C(=O)N[C@@H]2C(=O)N3[C@@H]2SC(C)(C)[C@H]3C(=O)O)c2ccccc2)C(=O)C1=O
inactive: all assays above

COc1cnc(NS(=O)(=O)c2ccc(N)cc2)nc1
inactive: all assays above

CC[C@@]1(c2ccccc2)NC(=O)N(C)C1=O
inactive: all assays above

C/C=C/C(=O)CCCC
not listed: [10]
inactive: all other assays above

CC(=O)OC/C=C(/C)CCC=C(C)C
inactive: all assays above

CC(C)(O)c1ccc(C(C)(C)O)cc1
inactive: all assays above

C/C=C(\C)C(=O)OC/C=C(\C)CCC=C(C)C
inactive: all assays above

C=COCCCCO
not listed: [10]
inactive: all other assays above

C=CC(=O)OCC[N+](C)(C)C
inactive: all assays above

CCN(CC)CC
inactive: all assays above

c1coc(Cn2cccc2)c1
inactive: all assays above

C=CC(C)(CCC=C(C)C)OC(=O)C(C)C (stereo unspecified)
not listed: [10]
inactive: all other assays above

Cc1cccc(N)n1
inactive: all assays above
